These results are taken from PubChem BioAssay (NCI).

This is part of a sample that, as a whole, favours compounds with a hit. Of some 83,000 tested, about 20% had one in any assay.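 Each cell line was grown in a 96-well plate and treated with one concentration of compound for 48 hours. Values below 10 were considered active.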 The source made the active and inactive calls.

For the assay, the system named is MDA-MB-468 breast. The assay can be described thus: NCI-60 one-dose screen, 48 h (100 = growth as untreated, 0 = no growth, -100 = all killed). The note with it: 10 µM unless noted.
For the molecule `C#Cc1nc(/C=C/C(=O)c2nccn2C)cs1`, the growth was -28.5% (active).
Take `O=C1/C(=C\c2cccn2Cc2ccc(F)cc2)c2ccccc2N1c1c(Cl)cccc1Cl`: the growth was 9.21% (active).
The same measure for `COc1ccc2[nH]c(C(=O)N3CCN(C(=O)OCc4ccc5c(Br)cc(Br)c(O)c5n4)CC3)cc2c1`: -80.5% (active); for `CN1CCN(Cc2ccc(NC(=O)c3ccc(C#N)c(C#Cc4cnc(N)c5ncccc45)c3)cc2C(F)(F)F)CC1`: 98% (inactive); for `COc1cc(/C=C/c2cc(/C=C/c3ccc(O)c(OC)c3)n(C(=O)Nc3ccccc3Cl)n2)ccc1O`: -24.2% (active).
The same measure for `CCc1cccc2c3c(sc12)C(c1ccc(Cl)cc1)C(C#N)=C(/N=C/c1ccc(Cl)cc1)O3` (stereo not given): -16.3% (active); for `NC(=O)c1cc(-c2ccc3ncnc(N4CCc5cc(F)c(Cl)cc54)c3c2)cnc1N`: -35.3% (active).
The same measure for `Clc1ccc(Cc2ccncc2)cc1`: 99.2% (inactive); for `O=c1[nH]c(-c2ccc(Cl)cc2)cn1-c1ccc(-n2cc(-c3ccc(Cl)cc3)[nH]c2=O)cc1`: 103% (inactive); for `COc1ccc(C(=O)Nc2ncc(Cc3ccccc3Cl)s2)cc1`: 24.7% (inactive).
With `O=C(c1ccccc1)c1cccc(C(Br)Br)c1`, the growth was 92.5% (inactive).
In the case of `Oc1c(CN2CCOCC2)cc(COCc2ccccc2)c2cccnc12`, the growth was 12.1% (inactive).
Under `CCCCN1CCCn2c1nc1c2c(=O)n(CCC)c(=O)n1CCC` stands 101% (inactive).
Regarding `NC(=O)c1c(NC(=O)c2ccc3ccccc3c2)sc2c1CCC(=O)C2`, the growth is 85.8% (inactive).
Under `Oc1ccc(Cl)cc1Sc1cc(Cl)ccc1O` stands 22% (inactive).
On to `Cc1ccc(S(=O)(=O)NC(CCC(=O)Nc2ccccc2)C(=O)Nc2ccccc2)cc1` (stereo not given), for which the growth was -20.6% (active).
Regarding `NC(=O)N/N=C\c1ccco1`, the growth is 119% (inactive).
As for `C=CC[N+](C)(C)C`, the growth is 97.4% (inactive).
Consider `c1ccc(CCSc2ncnc3nc[nH]c23)cc1`, for which the growth was 49% (inactive).
Regarding `CCCCC1COc2cccc3c2N1C=C/C3=C\C(=O)N(C)c1cccc(Cl)c1` (stereo not given), the growth was 84.4% (inactive).
Under `O=c1[nH]nc(-c2ccc(Br)cc2)c2sc(NC(=S)Nc3ccc(Cl)cc3)nc12` stands 110% (inactive); under `O=C(c1ccc(O)c(Br)c1)c1ccc(O)c(Br)c1`, 106% (inactive); under `COc1cc(/C=C2\C(=O)Nc3cc(Cl)ccc32)ccc1OCc1ccc(F)cc1`, 93% (inactive).
The same measure for `CCOC(=O)c1ccc(C(C)(C)C)cc1`: 107% (inactive); for `COc1ccc(-c2nc(N/N=C/c3cccc(O)c3)nc(N3CCOCC3)c2C#N)cc1`: 87.1% (inactive); for `COc1ccc(C2c3ccc4ccccc4c3Oc3ncnc(N)c32)cc1` (stereo not given): 86.6% (inactive).
The same measure for `COc1ccc(C/C(C)=C(/c2ccc(OCCN3CCCCC3)cc2)c2ccc(OC(=O)NCc3ccccc3)cc2)cc1`: -82.7% (active); for `O=S(=O)(NCCCNc1nccc(-c2[nH]c(-c3ccccc3)nc2-c2ccc(F)c(O)c2)n1)c1cccc2ccccc12`: 48.8% (inactive); for `COc1ccc(-c2nc3sccn3c2-c2ccnc(NCCCNS(=O)(=O)c3ccc4ccccc4c3)n2)cc1`: 71.1% (inactive).
For the molecule `CCOC(=O)Oc1c(OC)cc(C(=O)c2ccc(OC)c(O)c2OC)cc1OC`, the growth was 19.8% (inactive).
Under `CSc1nc(C)c(C(=O)CCN2CCN(c3ccccn3)CC2)s1` stands 87.1% (inactive).
Regarding `COc1ccc(S(=O)(=O)NCCNc2nccc(-c3c(-c4cccc([N+](=O)[O-])c4)nc4sccn34)n2)cc1`, the growth was 69.7% (inactive).
Under `Cc1nn(-c2ccccc2)c2c1oc(=O)c1cc(Cl)ccc12` stands 98.7% (inactive); under `C=C(c1ccc(C(=O)NCCCn2ccnc2)cc1)c1cc2c(cc1C)C(C)(C)CCC2(C)C`, -5.41% (active).
Under `Cc1ncc(C(=O)Nc2ccc(CN3CCN(C)CC3)c(C(F)(F)F)c2)cc1C#Cc1cnc(N)cc1C#N` stands 68.2% (inactive); under `O=C(NCCn1ccnc1)c1ccc(-c2nc3ccc4[nH]ncc4c3c3c2CCCC3)cc1`, 10.1% (inactive).
The same measure for `Cc1nc2cnc(N)c(C#Cc3cncc(C(=O)Nc4ccc(CN5CCN(C)CC5)c(C(F)(F)F)c4)c3)c2nc1C`: 55.8% (inactive); for `CO[C@H]1/C=C(/C)CCC[C@H](C)[C@H](O)[C@@H](C)C(=O)C(C)(C)[C@@H](O)CC(=O)O[C@@H]1/C(C)=C/c1csc(C)n1`: -23.3% (active).
Turning to `O=C1C(Cl)=C(NCCCN2CCOCC2)C(=O)c2ccccc21`, the growth was 64.7% (inactive).
The same measure for `NS(=O)(=O)c1nnc(/N=C/c2c(O)[nH]c3ccccc23)s1`: 109% (inactive).
